One assay relates to MCC-26. Put plainly: qHTS assay to identify novel small-molecules to repurpose for Merkel cell carcinoma treatment (AID 1296009). Also: nearly all actives have a fitted effect of over 60% in size. As to conditions: MCC and control cell lines, CellTiter-Glo viability, 72 h; series mostly up to 46 µM. The method in brief: (§1)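 Cell viability, measured as CellTiter-Glo luminescence, was normalized between DMSO and no-cell wells. The cells had been exposed to 8- or 11-point compound dilutions for 72 hr at 37 degree celsius.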

Another assay has as its system MKL-2. Described as above. As to conditions: MCC and control cell lines, CellTiter-Glo viability, 72 h; series mostly up to 46 µM. The method in brief: as §1
(In ATP-based viability assays light output follows the ATP content of the culture.)

The subject of the next assay is WaGa. The assay is described as above. As to conditions: MCC and control cell lines, CellTiter-Glo viability, 72 h; series mostly up to 46 µM. The method in brief: as §1
For the next assay, the system named is C33A. Put plainly: Primary qHTS to identify gynecologic anti-cancer compounds using libraries of approved drugs and bioactive compounds (AID 1345084). Also: nearly all actives have a fitted effect of over 55% in size. As to conditions: Gynecologic cancer cell panel viability, ATPlite luminescence, 48 h; series mostly up to 57.5 µM. In short, it runs like this: (§2)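 In this quantitative HTS, cell killing is estimated from loss of ATP-dependent luciferase light. Cells see five compound concentrations over a 48 h exposure.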

Another assay deals with CAOV3. Described as above. As to conditions: Gynecologic cancer cell panel viability, ATPlite luminescence, 48 h; series mostly up to 57.5 µM. In short, it runs like this:
as §2

The next assay has as its system CASKI. The description is as above. As to conditions: Gynecologic cancer cell panel viability, ATPlite luminescence, 48 h; series mostly up to 57.5 µM. In short, it runs like this:
as §2

Another assay relates to Es-2. Described as above. As to conditions: Gynecologic cancer cell panel viability, ATPlite luminescence, 48 h; series mostly up to 57.5 µM. In short, it runs like this: as §2
A further assay deals with Hek293T. Described as above. As to conditions: Gynecologic cancer cell panel viability, ATPlite luminescence, 48 h, control line for the selectivity index; series mostly up to 57.5 µM. The method in brief: as §2
In a further assay the test system is OV90. The description is as above. As to conditions: Gynecologic cancer cell panel viability, ATPlite luminescence, 48 h; series mostly up to 57.5 µM. The method in brief: as §2
In a further assay the test system is Tov112D. The assay is described as above. As to conditions: Gynecologic cancer cell panel viability, ATPlite luminescence, 48 h; series mostly up to 57.5 µM. The method in brief: as §2
In another assay the test system is HeLa. The assay is described as above. As to conditions: Gynecologic cancer cell panel viability, ATPlite luminescence, 48 h; series mostly up to 57.5 µM. The method in brief: as §2
The next assay deals with Tov-21-G. Described as above. As to conditions: Gynecologic cancer cell panel viability, ATPlite luminescence, 48 h; series mostly up to 57.5 µM. The method in brief:
as §2

Another assay relates to astro. Briefly: Drug repurposing screens with cells derived from glioblastoma tumor samples (AID 1345199). Also: nearly all actives have a fitted effect of over 40% in size. As to conditions: viability, ATP luminescence, 48 h; series mostly up to 45.9 µM. The method in brief:
(§3)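 Primary testing used CD133+ neurospheres from four GBM patients, seven concentrations, 48 h exposure and ATP-based viability; confirmation added three slower-growing patient lines.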

Another assay has as its system UISO. Put plainly: qHTS assay to identify novel small-molecules to repurpose for Merkel cell carcinoma treatment (AID 1296009). Also: nearly all actives have a fitted effect of over 60% in size. As to conditions: MCC and control cell lines, CellTiter-Glo viability, 72 h; series mostly up to 46 µM. In short, it runs like this:
as §1

The next assay concerns JEG-3. Briefly: Primary qHTS to identify gynecologic anti-cancer compounds using libraries of approved drugs and bioactive compounds (AID 1345084). Also: nearly all actives have a fitted effect of over 55% in size. As to conditions: Gynecologic cancer cell panel viability, ATPlite luminescence, 48 h; series mostly up to 57.5 µM. In short, it runs like this: as §2
(In general: Quantitative high-throughput screening tests each substance at several concentrations.)

The next assay has as its system PA-1. The assay is described as above. As to conditions: Gynecologic cancer cell panel viability, ATPlite luminescence, 48 h; series mostly up to 57.5 µM. In short, it runs like this:
as §2

Another assay relates to SKOV3. Described as above. As to conditions: Gynecologic cancer cell panel viability, ATPlite luminescence, 48 h; series mostly up to 57.5 µM. In short, it runs like this:
as §2

A further assay deals with MKL-1. Briefly: qHTS assay to identify novel small-molecules to repurpose for Merkel cell carcinoma treatment (AID 1296009). Also: nearly all actives have a fitted effect of over 60% in size. As to conditions: MCC and control cell lines, CellTiter-Glo viability, 72 h; series mostly up to 46 µM. The method in brief: as §1
The next assay deals with NIH3T3. The description is as above. As to conditions: MCC and control cell lines, CellTiter-Glo viability, 72 h; at 44.8 µM (top of the series) unless noted. The method in brief: as §1
Assay [1] is described as follows: Drug repurposing screens with cells derived from glioblastoma tumor samples (AID 1345199). Also: nearly all actives have a fitted effect of over 40% in size. As to conditions: GBM patient neurospheres viability, ATP luminescence, 48 h. In short, it runs like this:
as §3

“And” between values parts separate entries of the source, which are not always exact repeats. Equal entries are not always repeated. Inconclusive results are not listed. A structure can be active in one record and inactive in another. The source made the active and inactive calls. Calls follow the shape of the dose curve; as a rule, active = well fitted curve in the direction sought with a large enough effect; inconclusive = small, poorly fitted or top-dose-only effect, or another doubt; inactive = no such curve, though single readings can be large; an effect the other way counts as inactive or inconclusive.
% is scaled to controls: 0 for no effect and ±100 for the full control effect; potency is read from the fitted curve at half-maximal effect.

As for `CS(=O)(=O)c1cccc(CNc2nc(Nc3ccc4c(c3)CCC(=O)N4)ncc2C(F)(F)F)c1`, the Potency result with MCC-26, with MKL-2, with C33A, in the assay on CAOV3, in the assay on CASKI and with Es-2 was “inactive” throughout. For the same molecule, the Potency result in the assay on Hek293T, in the assay on OV90 and in the assay on Tov112D was “inactive” throughout. In the assay on WaGa, the Potency is 16.6 µM (active).
With `CNC(=O)c1ccccc1Sc1ccc2c(/C=C/c3ccccn3)n[nH]c2c1`, the Potency entry in the assay on MCC-26 is “inactive”. The Potency in the assay with CAOV3 was 10 µM (active) and 8.91 µM (active); in the assay on CASKI it was 11.2 µM (active); with Es-2 it was 15.8 µM (active) and 17.8 µM (active); in the assay on HeLa, 3.98 µM (active) and 3.55 µM (active); in the assay on Hek293T it was 10 µM (active) and 12.6 µM (active); with OV90 it was 11.2 µM (active). Also, the Potency is 11.2 µM (active) with Tov-21-G, 8.91 µM (active) in the assay on Tov112D and 2 µM (active) in the assay on astro.
`CC(C)(Sc1ccc(CCN(CCCCC2CCCCC2)C(=O)NC2CCCCC2)cc1)C(=O)O`: the Potency entry with MCC-26, with UISO, with C33A, in the assay on CASKI, in the assay on Es-2 and in the assay on HeLa was “inactive” throughout. For the same molecule, the Potency result with Hek293T, with JEG-3, with OV90, with PA-1, in the assay with SKOV3 and with Tov-21-G was “inactive” each time. Besides, the Potency result in the assay on Tov112D is “inactive”.
Regarding `COc1cc(Oc2ccnc3cc(OC)c(OC)cc23)ccc1NC(=O)NC(C)c1nccs1` (configuration not stated), the Potency entry with MKL-1, in the assay with MKL-2, in the assay with WaGa, with C33A, in the assay on CAOV3 and in the assay on CASKI was “inactive” each time. The Potency result with Es-2, in the assay with HeLa, with Hek293T, with JEG-3, with OV90 and with PA-1 was “inactive” each time. Moreover, the Potency result in the assay with SKOV3, in the assay on Tov-21-G and in the assay with Tov112D was “inactive” in each case. Also, the outcome in the assay on NIH3T3 was inactive.
In the case of `N#Cc1ccc(C(c2ccc(C#N)cc2)n2cncn2)cc1`, the Potency entry in the assay with MCC-26, in the assay with MKL-2, in the assay with UISO, in the assay with WaGa and with astro was “inactive” each time. The activity, negative = cell killing is -3.52% (inactive) in [1] (at 20 µM (top of the series), tumour line C); -10% (inactive) in assay [1] (at 21.2 µM (top of the series), tumour line B); -7.94% (inactive) in assay [1] (at 21.2 µM (top of the series), tumour line D).
`O=C(NOC[C@H](O)CO)c1ccc(F)c(F)c1Nc1ccc(I)cc1F`: the Potency result in the assay with MCC-26, in the assay with C33A, in the assay on CASKI, in the assay on HeLa, in the assay with Hek293T and in the assay on JEG-3 was “inactive” throughout. Further, the Potency entry in the assay on PA-1, in the assay on SKOV3 and in the assay on Tov112D was “inactive” throughout. The Potency in the assay on astro is 0.447 µM (active).
Regarding `O=C(Nc1nc2ccccc2n1CCN1CCOCC1)c1cccc([N+](=O)[O-])c1`, the Potency entry in the assay on MCC-26 and with UISO was “inactive” each time. For the same molecule, in the assay with NIH3T3, the molecule was called inactive.
`CCOc1ccc(Cc2cc([C@@H]3O[C@H](CO)[C@@H](O)[C@H](O)[C@@H]3O)ccc2Cl)cc1`: the Potency entry in the assay with MCC-26, with MKL-2 and in the assay with UISO was “inactive” throughout.
For `Cc1c(C)c2c(c(C)c1O)CCC(C)(COc1ccc(CC3SC(=O)NC3=O)cc1)O2` (configuration not stated), the Potency entry in the assay with MKL-1, in the assay on MKL-2, in the assay on C33A, with CAOV3, in the assay on CASKI and in the assay with Es-2 was “inactive” in each case. Besides, the Potency entry with HeLa, in the assay on Hek293T, in the assay on JEG-3, in the assay on OV90, in the assay with PA-1 and in the assay on Tov-21-G was “inactive” each time. Further, the Potency result in the assay with Tov112D was “inactive”. Moreover, the molecule was called inactive in the assay with NIH3T3. In addition, the Potency with WaGa was 16.8 µM (active) and inactive; with astro it was 10 µM (active). The activity, negative = cell killing in [1] (at 45.9 µM (top of the series), tumour line B) was -4.67% (inactive); in assay [1] (at 46.1 µM (top of the series), tumour line C), -19.7% (inactive).
For the molecule `Cc1cc(SCc2sc(-c3ccc(C(F)(F)F)cc3)nc2C)ccc1OCC(=O)O`, the Potency entry with MKL-1, in the assay with MKL-2, in the assay with UISO, in the assay on WaGa, in the assay on CAOV3 and in the assay with CASKI was “inactive” throughout. The Potency result in the assay with Es-2, in the assay with HeLa, in the assay on Hek293T, in the assay with JEG-3, with OV90 and in the assay on PA-1 was “inactive” each time. Further, the Potency entry in the assay on SKOV3, in the assay with Tov-21-G and in the assay on Tov112D was “inactive” throughout. Also, in the assay on NIH3T3, the call was inactive.
Turning to `COc1ccc(C2=N[C@H](c3ccc(Cl)cc3)[C@H](c3ccc(Cl)cc3)N2C(=O)N2CCNC(=O)C2)c(OC(C)C)c1`, the Potency result in the assay with MCC-26 is “inactive”. Further, the Potency in the assay on MKL-1 was 9.35 µM (active); in the assay on WaGa, 2.96 µM (active).
As for `COc1cc2c(cc1OC)CN(CCc1ccc(NC(=O)c3cccc4c(=O)c5cccc(OC)c5[nH]c34)cc1)CC2`, the Potency result in the assay with MKL-1, with C33A, in the assay with CAOV3, with CASKI, with Es-2 and in the assay with HeLa was “inactive” in each case. For the same molecule, the Potency result in the assay on Hek293T, in the assay with JEG-3, with OV90, in the assay with PA-1, in the assay on SKOV3 and in the assay on Tov-21-G was “inactive” throughout. Also, the Potency entry in the assay on Tov112D is “inactive”. Moreover, in the assay with MKL-2, the Potency is 16.6 µM (active). Moreover, the molecule was called inactive in the assay on NIH3T3.
Turning to `CCn1c(-c2nonc2N)nc2cnc(Oc3cccc(NC(=O)c4ccc(OCCN5CCOCC5)cc4)c3)cc21`, the Potency result with MCC-26 and with MKL-2 was “inactive” throughout.
As for `CC[C@H](Nc1ncnc2nc[nH]c12)c1nc2cccc(F)c2c(=O)n1-c1ccccc1`, the Potency entry with MCC-26, in the assay with MKL-1 and in the assay with UISO was “inactive” in each case. Also, the activity change, negative = cytotoxicity with C33A is -4.71% [at 11.6 µM] (inactive); in the assay on CAOV3, -6.79% [at 11.6 µM] (inactive); in the assay with CASKI, -22.6% [at 11.6 µM] (inactive); in the assay on Es-2, -27.1% [at 11.6 µM] (inactive); in the assay with HeLa, -8.83% [at 11.6 µM] (inactive); in the assay with Hek293T, -17.7% [at 11.6 µM] (inactive). For the same molecule, the activity change, negative = cytotoxicity is -10.7% [at 11.6 µM] (inactive) with JEG-3; -4.59% [at 11.6 µM] (inactive) in the assay with OV90; 0.976% [at 11.6 µM] (inactive) with PA-1; -9.1% [at 11.6 µM] (inactive) with Tov-21-G; -0.869% [at 11.6 µM] (inactive) in the assay with Tov112D.
For `COc1ccc(-c2ccc3c(N4CCOCC4)nc(N4C[C@@H](C)O[C@@H](C)C4)nc3n2)cc1CO`, the Potency entry with MKL-1 was “inactive”.

The values are drawn from PubChem BioAssay (NCATS).
